The values that follow come from PubChem BioAssay (Tox21).

The nature of assay [1]: A CellTox Green Cytotoxicity Assay to monitor cytotoxicity in HepG2 cells - 8 hour (AID 1224890). Further: nearly all actives have a fitted effect of over 45% in size. Further: potency means the concentration at half of the fitted maximal effect. The method in brief: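 HepG2 cells were seeded together with the CellTox Green dye at 600 cells/well, left 5 h at 37 C/5% CO2, then given compounds in DMSO. Fluorescence from dye bound to dead-cell DNA was read repeatedly over 40 h of treatment at 37 C.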
Assay [2] is described as follows: qHTS assay to identify small molecule antagonists of the estrogen receptor alpha (ER-alpha) signaling pathway using the BG1 cell line in the presence of 0.1 nM 17-beta-estradiol - cell viability counter screen (AID 1259241). Further: nearly all actives have a fitted effect of over 40% in size. The gist of the method:
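Following 5 days in phenol red-free medium with charcoal-stripped serum, VM7Luc4E2 cells received test compounds alongside 0.1 nM 17beta-estradiol (final) at 37C for 22 hr. Live cells were then quantified via protease-substrate fluorescence.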

Assay [3] in a line: qHTS assay to identify small molecule antagonists of the androgen receptor (AR) signaling pathway using the MDA cell line in the presence of 0.5 nM R1881 - cell viability counter screen (AID 1259242). Further: nearly all actives have a fitted effect of over 45% in size. The method in brief:
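MDA-kb2 cells (human breast carcinoma, stably carrying MMTV-luciferase reporter) were exposed to compounds with 0.5 nM R1881 (final) for 16 hr at 37C, 0% CO2; viability then read as live-cell protease fluorescence (CellTiter-Fluor, 30 min) in the same wells.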

For assay [4], the target named is Estrogen receptor (Homo sapiens) (UniProt P03372). The assay can be described thus: qHTS assay to identify small molecule antagonists of the estrogen receptor alpha (ER-alpha) signaling pathway using the BG1 cell line in the presence of 0.1 nM 17-beta-estradiol (AID 1259244). Further: nearly all actives have a fitted effect of over 50% in size. Further: potency means the concentration at half of the fitted maximal effect. The gist of the method:
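VM7Luc4E2 cells (endogenous full-length ER-alpha, stable 4xERE-luciferase) were grown 5 days in phenol red-free medium with charcoal-stripped FBS, then exposed 22 h at 37C to compounds plus 0.1 nM (final) 17beta-estradiol; ONE-Glo luminescence read-out.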

Assay [5] is described as follows: qHTS assay to identify small molecule phospholipidosis (PLD) inducers (AID 1259344; active means well fitted curve in the direction sought with a large enough effect; an effect the other way counts as inactive or inconclusive). The gist of the method: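 HepG2 cells on collagen I, attached 4 h at 37 C, were co-treated with compound and LipidTOX Red dye for 24 h at 37 C, then fixed with paraformaldehyde plus Hoechst 33342 and imaged by high-content microscopy for phospholipid accumulation.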
Assay [6] in a line: qHTS assay to identify small molecule HDAC inhibitors (AID 1259364). Further: nearly all actives have a fitted effect of over 45% in size. Further: potency means the concentration at half of the fitted maximal effect. The method in brief: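 Wild-type HCT-116 cells were plated overnight, exposed to compounds for 2 h at 37 °C, then given HDAC-Glo class I/II luminogenic reagent for 30 min at room temperature before luminescence was read.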
A short description of assay [7]: qHTS assay to identify small molecule HDAC inhibitors - cell viability counter screen (AID 1259365). Further: series mostly up to about 92 µM; nearly all actives have a fitted effect of over 50% in size. The gist of the method: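 HCT-116 wild-type, overnight attachment; 2hr drug exposure, 37C; CellTiter-Glo luminescent ATP readout after 30min RT.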
A short description of assay [8]: qHTS assay to identify small molecule agonists of the sonic hedgehog signaling (Shh) pathway - cell viability counter screen (AID 1259366). Further: nearly all actives have a fitted effect of over 50% in size. Further: potency means the concentration at half of the fitted maximal effect. The method in brief: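 Compounds in DMSO were pin-transferred onto 3T3 Gli1-Luc cells that had settled 4hr; plates then stood 24hr at 37C and 5% CO2. One hour before the end, CellTiter-Fluor was added and fluorescence recorded.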

Assay [9] is described as follows: qHTS assay to identify small molecule antagonists of the sonic hedgehog signaling (Shh) pathway - cell viability counter screen (AID 1259367). Further: nearly all actives have a fitted effect of over 55% in size. Further: potency means the concentration at half of the fitted maximal effect. The method in brief: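 NIH/3T3-derived Gli1-Luc reporter cells (2,000 per well) rested 4 hr at 37 C, then received DMSO compounds plus conditioned medium. After 23 hr of treatment, CellTiter-Fluor was added for 1 hr at 37C and fluorescence read.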

Assay [10] addresses Androgen receptor (Homo sapiens) (UniProt P10275). The assay can be described thus: qHTS assay to identify small molecule antagonists of the androgen receptor (AR) signaling pathway using the MDA cell line in the presence of 0.5 nM R1881 (AID 1259243). Further: nearly all actives have a fitted effect of over 50% in size. Further: potency means the concentration at half of the fitted maximal effect. The method in brief:
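MDA-kb2 human breast carcinoma cells carrying an MMTV-luciferase reporter (AR- and GR-responsive) were plated, rested 5 hr at 37C, dosed with compounds, then stimulated with 0.5 nM R1881 (final) for 16 hr; luminescence was read after ONE-Glo.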

Values joined by “and” are separate entries in the source; they are usually repeats but may differ in a detail not shown here. Identical values can stand only once. Inconclusive results are not listed. Some compounds were tested as several samples or in several runs, with calls that do not always agree. Active and inactive are the calls of the source. Unless noted, the call rests on the fitted dose curve; in most records, active means well fitted curve in the direction sought with a large enough effect in the repeat runs; inconclusive means weak or mixed curves; inactive means no such curve, though single readings can be large; an effect the other way counts as inactive or inconclusive.

Estrogen receptor (Homo sapiens), sequence (P03372 whole entry, looked up): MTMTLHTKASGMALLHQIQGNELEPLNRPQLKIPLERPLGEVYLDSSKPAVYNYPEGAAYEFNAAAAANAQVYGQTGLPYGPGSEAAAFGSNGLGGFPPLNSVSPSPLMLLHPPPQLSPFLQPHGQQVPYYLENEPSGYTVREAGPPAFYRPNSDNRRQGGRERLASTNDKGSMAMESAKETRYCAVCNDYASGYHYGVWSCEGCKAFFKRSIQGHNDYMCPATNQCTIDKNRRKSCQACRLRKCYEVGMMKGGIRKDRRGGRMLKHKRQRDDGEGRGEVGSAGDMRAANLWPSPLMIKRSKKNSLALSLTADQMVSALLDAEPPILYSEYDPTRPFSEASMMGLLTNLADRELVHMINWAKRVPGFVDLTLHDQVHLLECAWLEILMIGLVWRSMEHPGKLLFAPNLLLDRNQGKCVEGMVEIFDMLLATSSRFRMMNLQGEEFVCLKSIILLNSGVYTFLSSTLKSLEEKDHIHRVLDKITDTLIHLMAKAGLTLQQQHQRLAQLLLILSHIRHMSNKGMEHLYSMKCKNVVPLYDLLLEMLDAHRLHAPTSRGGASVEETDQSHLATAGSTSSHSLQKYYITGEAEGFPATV
Androgen receptor (Homo sapiens), sequence (P10275 whole entry, looked up): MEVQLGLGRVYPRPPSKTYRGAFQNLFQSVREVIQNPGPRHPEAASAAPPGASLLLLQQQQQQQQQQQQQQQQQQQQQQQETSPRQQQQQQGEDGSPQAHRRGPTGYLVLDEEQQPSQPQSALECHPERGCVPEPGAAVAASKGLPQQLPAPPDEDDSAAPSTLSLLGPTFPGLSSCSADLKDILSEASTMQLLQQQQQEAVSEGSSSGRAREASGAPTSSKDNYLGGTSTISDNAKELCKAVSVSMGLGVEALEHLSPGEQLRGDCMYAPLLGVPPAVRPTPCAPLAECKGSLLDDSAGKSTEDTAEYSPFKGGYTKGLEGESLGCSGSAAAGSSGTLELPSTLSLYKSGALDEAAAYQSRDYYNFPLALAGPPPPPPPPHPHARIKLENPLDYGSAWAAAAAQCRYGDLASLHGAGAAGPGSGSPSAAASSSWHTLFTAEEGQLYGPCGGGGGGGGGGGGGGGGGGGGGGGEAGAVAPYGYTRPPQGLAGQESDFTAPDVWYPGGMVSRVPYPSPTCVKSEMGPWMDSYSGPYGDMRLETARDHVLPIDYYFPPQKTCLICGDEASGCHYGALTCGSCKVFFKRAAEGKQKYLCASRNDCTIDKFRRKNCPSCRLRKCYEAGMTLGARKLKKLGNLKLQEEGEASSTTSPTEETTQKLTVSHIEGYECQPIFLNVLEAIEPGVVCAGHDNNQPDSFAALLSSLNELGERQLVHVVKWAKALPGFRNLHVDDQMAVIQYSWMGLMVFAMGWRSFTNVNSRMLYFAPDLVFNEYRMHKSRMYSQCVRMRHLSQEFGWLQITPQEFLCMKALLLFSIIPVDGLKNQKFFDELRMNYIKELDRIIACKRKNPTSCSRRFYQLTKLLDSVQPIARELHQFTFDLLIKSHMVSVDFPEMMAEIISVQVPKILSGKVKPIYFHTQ

With `NC(N)=NC(N)=NCCc1ccccc1`, the Potency result in assay [1], in assay [2], in [3], in assay [5], in assay [6] and in assay [8] was “inactive” in each case. The Potency result in [9] was “inactive”. For the same molecule, in assay [4], the Potency is 7.65 µM (active) and 5.45 µM (active) and 7.5 µM (active). Besides, the outcome in assay [7] was inactive.

As for `C1CNCCN1`, the Potency result in [1], in assay [2], in assay [3], in assay [4], in assay [5] and in assay [6] was “inactive” throughout. The Potency entry in assay [8] and in assay [9] was “inactive” throughout. Besides, the call in [7] was inactive.

Regarding `NCCNc1cccc2ccccc12`, the Potency entry in assay [1], in assay [2], in assay [3], in assay [6] and in assay [9] was “inactive” throughout. The Potency in [10] is 68.5 µM (active) and inactive; in assay [8], 61.1 µM (active) and inactive. Besides, the molecule was classed as inactive in assay [7].

As for `CCCCOCCOCCSC#N`, the Potency entry in assay [1], in assay [3], in [6], in assay [8] and in [9] was “inactive” throughout. In addition, in [7], the outcome was inactive.

Turning to `CCN1CCCC1=O`, the Potency result in [1], in assay [3], in assay [4], in [5], in [6] and in assay [8] was “inactive” each time. Also, the Potency entry in assay [9] is “inactive”. Besides, the outcome in [7] was inactive.

For `Cc1c(N(C)CS(=O)(=O)O)c(=O)n(-c2ccccc2)n1C`, the Potency entry in assay [1], in [3], in assay [5], in [6], in assay [8] and in [9] was “inactive” in each case. Besides, in assay [7], the molecule was classed as inactive.

`CCCCCCCC(=O)OCC(O)CO` (stereo not given): the Potency result in assay [1], in [3], in [5], in assay [6], in assay [8] and in assay [9] was “inactive” in each case. Besides, the call in [7] was inactive.

Regarding `Nc1ccc(N=Nc2ccccc2)c(N)n1`, the Potency result in assay [1], in assay [4] and in [5] was “inactive” throughout. For the same molecule, the Potency is 13.8 µM (active) and 17.2 µM (active) and 10.6 µM (active) in assay [6]; 27.4 µM (active) and 27.3 µM (active) in [8]; 27.4 µM (active) and 24.3 µM (active) in [9]. Further, the molecule was classed as inactive in assay [7].

On to `NC(=O)N/N=C/c1ccc([N+](=O)[O-])o1`, for which the Potency result in assay [1], in [3], in [5] and in assay [6] was “inactive” in each case. Also, the Potency result in assay [4] is “inactive and 64.8 µM (active)”; in assay [8], “inactive and 54.5 µM (active)”; in [9] it was “inactive and 30.6 µM (active)”. Moreover, the molecule was called inactive in [7].

`C=CC(=O)NC(C)(C)CS(=O)(=O)O`: the Potency entry in assay [1] is “inactive and 38.9 µM (active)”. For the same molecule, the Potency entry in assay [3], in [4], in assay [6], in [8] and in assay [9] was “inactive” throughout. Further, the call in assay [7] was inactive.

Consider `C[C@]12C=CC(=O)C=C1CC[C@@H]1[C@@H]2C(=O)C[C@@]2(C)[C@H]1CC[C@]2(O)C(=O)CO`, for which the Potency result in [1], in assay [3], in assay [4], in assay [5], in [6] and in assay [8] was “inactive” throughout. Also, the Potency result in assay [9] is “inactive”. Further, in assay [7], the molecule was classed as inactive.

On to `CC1(C)O[C@@H]2[C@@H](CO[C@@]3(COS(N)(=O)=O)OC(C)(C)O[C@@H]23)O1`, for which the Potency result in assay [1], in assay [3], in [4], in assay [5], in assay [6] and in assay [8] was “inactive” throughout. Besides, the Potency entry in assay [9] was “inactive”. Also, the result in assay [7] was inactive.

With `Nc1cccc(N)c1`, the Potency result in assay [1], in [3], in assay [6], in assay [8] and in assay [9] was “inactive” in each case. Further, the call in assay [7] was inactive.

As to `O=c1cc[nH]c(=O)[nH]1`, the Potency result in assay [1], in assay [3], in assay [5], in assay [6], in assay [8] and in assay [9] was “inactive” throughout. In [7], the molecule was called inactive.

Take `CCCCNC(=O)NS(=O)(=O)c1ccc(N)cc1`: the Potency entry in [1], in assay [3], in assay [5], in assay [6], in [8] and in assay [9] was “inactive” each time. Moreover, the call in assay [7] was inactive.

As to `COC(=O)c1ccc(C=O)cc1`, the Potency result in assay [1], in assay [3], in assay [4], in assay [6], in assay [8] and in [9] was “inactive” throughout. Further, the outcome in assay [7] was inactive.

Take `Cc1cnc(NC(=O)C2=C(O)c3ccccc3S(=O)(=O)N2C)s1`: the Potency result in [1], in [3], in assay [4], in assay [5], in [6] and in [8] was “inactive” each time. Moreover, in assay [9], the Potency result is “inactive”. Moreover, the molecule was classed as inactive in assay [7].

Regarding `CCOC(=O)C(C)(C)Oc1ccc(Cl)cc1`, the Potency result in assay [1], in assay [3], in assay [4], in [5], in assay [6] and in assay [8] was “inactive” in each case. In assay [9], the Potency entry is “inactive”. The molecule was classed as inactive in [7].

In the case of `OC[C@@H](O)[C@@H](O)[C@H](O)[C@H](O)CO`, the Potency entry in assay [1], in assay [3], in assay [4], in [5], in assay [6] and in [8] was “inactive” in each case. For the same molecule, in assay [9], the Potency result is “inactive”. In addition, the outcome in [7] was inactive.

Regarding `CCOCCO`, the Potency entry in assay [1], in assay [3], in assay [6], in [8] and in assay [9] was “inactive” each time. For the same molecule, the molecule was called inactive in [7].

With `C=C(C)C(N)=O`, the Potency entry in assay [1], in assay [3], in assay [4], in [6], in assay [8] and in [9] was “inactive” each time. In addition, the outcome in [7] was inactive.

Regarding `C=CCOC(=O)CC(C)C`, the Potency result in [1], in [3], in assay [4], in [6], in assay [8] and in [9] was “inactive” throughout. Further, in assay [7], the call was inactive.

As for `CC(C)=CCC/C(C)=C/CO`, the Potency result in assay [1], in [3], in [5], in assay [6], in assay [8] and in assay [9] was “inactive” in each case. Besides, the molecule was called inactive in assay [7].

With `CC(C)(C)CC(C)(C)c1ccc(O)c(-n2nc3ccccc3n2)c1`, the Potency result in [1], in assay [3], in assay [4], in assay [5], in assay [6] and in assay [8] was “inactive” each time. In addition, the Potency entry in assay [9] was “inactive”. In [7], the call was inactive.

Take `C#C[C@]1(O)CC[C@H]2[C@@H]3CCC4=CC(=O)CC[C@@H]4[C@H]3CC[C@@]21CC`: the Potency entry in assay [1], in assay [3], in [4], in assay [5], in [6] and in [8] was “inactive” each time. The Potency entry in assay [9] was “inactive”. For the same molecule, the molecule was classed as inactive in assay [7].

For the molecule `COC1=CC(=O)C[C@@H](C)[C@]12Oc1c(Cl)c(OC)cc(OC)c1C2=O`, the Potency entry in assay [1], in assay [3], in [4], in assay [5], in assay [6] and in assay [8] was “inactive” throughout. Moreover, the Potency entry in [9] was “inactive”. The result in assay [7] was inactive.

`O=C(OCc1ccccc1)c1ccccc1`: the Potency result in [1], in assay [3], in assay [5], in assay [8] and in assay [9] was “inactive” in each case. Further, the Potency in [6] is 15.4 µM (active) and 13.7 µM (active) and 10.6 µM (active). Further, the call in [7] was inactive.

For `CC(C)(C)NCC(O)c1ccc(O)c(CO)c1` (stereo not given), the Potency entry in assay [1], in [3], in [4], in assay [5], in assay [6] and in [8] was “inactive” throughout. For the same molecule, the Potency result in assay [9] was “inactive”. Further, the molecule was classed as inactive in [7].

For `CCN(CC)CCOC(=O)c1ccc(N)cc1`, the Potency result in assay [1], in assay [3], in assay [5], in [6], in assay [8] and in [9] was “inactive” in each case. Further, the molecule was called inactive in assay [7].

Turning to `CCc1cc(C(N)=S)ccn1`, the Potency result in assay [1], in assay [3], in [5], in [6], in assay [8] and in assay [9] was “inactive” each time. For the same molecule, the molecule was called inactive in assay [7].

In the case of `C[C@]12C[C@H](O)[C@H]3[C@@H](CCC4=CC(=O)CC[C@@]43C)[C@@H]1CC[C@@H]2C(=O)CO`, the Potency entry in [1], in assay [3], in [4], in [5], in assay [6] and in [8] was “inactive” throughout. Also, in assay [9], the Potency entry was “inactive”. The outcome in assay [7] was inactive.

With `Cn1cnc2c1c(=O)[nH]c(=O)n2C`, the Potency entry in [1], in assay [3], in assay [5], in assay [6], in assay [8] and in assay [9] was “inactive” throughout. In assay [7], the molecule was called inactive.

Turning to `O=C(O)Cc1cccc2ccccc12`, the Potency result in assay [1], in assay [3], in [5], in assay [6], in assay [8] and in assay [9] was “inactive” in each case. Also, in assay [7], the outcome was inactive.
